The source made the active and inactive calls. Unless noted, how the calls were made is not given here.
Tests used:
[1] = system: XIP peptide (Xip251-270) binding; assay: small-molecule binders of XIP peptide, primary screen, biochemical, small-molecule microarray, fluorescence 635/667 nm, 0.1 µg/mL protein (AID 1182); details: fluorescent protein binding, 635 nm, higher = more signal, called active from +8 up or from −8 down
XIP peptide (Xip251-270) = assay: small-molecule binders of XIP peptide, primary screen, biochemical, small-molecule microarray, fluorescence 635/667 nm, 0.5 µg/mL protein (AID 1183); details: small-molecule microarray binding, fluorescence 635 nm; higher = more signal
[2] = Plasmodium falciparum growth inhibition, primary screen, strain 3D7, DAPI fluorescence, 100 nL (AID 1184);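 further: parasites grown inside human red blood cells in medium with human serum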; details: P. falciparum 3D7 growth, 3 d, higher = more signal
[3] = target: Homeobox protein Hox-A13 (Mus musculus) (UniProt Q62424); assay: inhibitors of HoxA13-DNA binding, primary screen, biochemical, fluorescence polarization, labeled oligonucleotide (AID 1185); details: 15 min, higher = more signal, called active from +8 up or from −8 down
Chain of Homeobox protein Hox-A13 (Mus musculus) (Q62424 whole entry, looked up): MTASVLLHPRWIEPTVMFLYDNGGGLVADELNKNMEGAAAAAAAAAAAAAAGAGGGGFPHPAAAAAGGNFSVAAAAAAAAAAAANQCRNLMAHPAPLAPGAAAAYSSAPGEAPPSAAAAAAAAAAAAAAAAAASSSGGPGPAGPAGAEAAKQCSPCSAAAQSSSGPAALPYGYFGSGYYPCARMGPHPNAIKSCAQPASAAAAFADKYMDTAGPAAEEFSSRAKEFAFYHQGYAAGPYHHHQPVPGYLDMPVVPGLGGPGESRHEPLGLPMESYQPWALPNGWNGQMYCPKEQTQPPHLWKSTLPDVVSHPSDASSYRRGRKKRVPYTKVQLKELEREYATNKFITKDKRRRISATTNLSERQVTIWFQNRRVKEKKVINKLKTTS

[4] = inhibitors of hydroxyurea-induced Chk1 phosphorylation, primary screen, imaging, HeLa, phospho-Chk1 antibody, percent positive cells (AID 1186); details: hydroxyurea-induced phospho-Chk1 immunofluorescence imaging, higher = more signal
[5] = inhibitors of hydroxyurea-induced Chk1 phosphorylation, primary screen, imaging, HeLa, phospho-Chk1 nuclear intensity (AID 1187); details: hydroxyurea-induced phospho-Chk1 immunofluorescence imaging, higher = more signal

Compound	composite z-score [1]	composite z-score (XIP peptide (Xip251-270))	z-score [2]	z-score [3]	z-score [4]	z-score [5]
O=C1N(Cc2ccccc2)c2ccccc2[C@H]2OC(c3ccc(OCCCO)cc3)=N[C@@]12Cc1ccccc1	0.447 (inactive)	0.821	-2.41	-2.4 (inactive)	-0.335 (inactive)	-0.59 (inactive)
CCC[C@@H]1[C@@H](Sc2ccccc2)[C@@H](C(=O)O)[C@H](c2ccc(C)cc2)N1S(=O)(=O)c1ccc(C)cc1	0.163 (inactive)	0.787	0.552	-5.85 (inactive)	0.275 (inactive)	0.971 (inactive)
CC1CC/C=C\[C@H]2OC34C=CCN(c5ccc(Cl)cc5)C(=O)[C@H]3N(CCCO)C(=O)[C@]4(C)C2C(=O)O1 (some centres undefined)	0.412 (inactive)	0.861	0.4	-4.75 (inactive)	-0.226 (inactive)	0.117 (inactive)
COCCCNC(=O)[C@@H]1c2ccccc2C(=O)N(C2CCCCC2)[C@H]1c1ccc(CO)cc1	-0.209 (inactive)	0.339	-1.76	-0.837 (inactive)	0.226 (inactive)	-0.182 (inactive)
COCCOC(=O)N1C(=O)[C@@]2(c3cc(C#CC4=CCCCC4)ccc31)[C@H](C(=O)N1CCN(c3ncccn3)CC1)[C@H]1C(=O)O[C@H](c3ccccc3)[C@H](c3ccccc3)N1[C@@H]2c1ccccc1OCCO	0.506 (inactive)	0.59	-2.32	2.82 (inactive)	-0.274 (inactive)	-0.475 (inactive)
CCOC(=O)C1=CCC(c2cc3ccccc3[nH]2)N(S(=O)(=O)c2ccccc2[N+](=O)[O-])C1 (centres undefined)	-0.212 (inactive)	0.817	-0.65	-1.5 (inactive)	-0.285 (inactive)	-0.518 (inactive)
Cc1ccc(F)cc1S(=O)(=O)N[C@@H]1CCN(Cc2ccc3c(c2)OCO3)C1	0.92 (inactive)	0.321	0.531	-3.75 (inactive)	-0.201 (inactive)	-0.271 (inactive)
O=C1NC(=O)C2C1C=CC(C(O)c1ccc(F)cc1)N2Nc1ccccn1 (centres undefined)	-0.184 (inactive)	0.13	1.25	-1.55 (inactive)	0.255 (inactive)	0.0273 (inactive)
O=C1C2C=CC(C(O)c3cccc(O)c3)N(Nc3ccccc3F)C2C(=O)N1c1ccccc1 (centres undefined)	1.62 (inactive)	0.632	-1.33	-3.57 (inactive)	-0.388 (inactive)	-1.33 (inactive)
C=CCNC(=O)[C@@H]1[C@H]2C(=O)O[C@H](c3ccccc3)[C@H](c3ccccc3)N2[C@H](c2ccccc2OCCO)[C@@]12C(=O)N(C(=O)OCCOC)c1ccc(C#CCCO)cc12	0.397 (inactive)	0.683	-2.09	-1.71 (inactive)	-0.37 (inactive)	-0.538 (inactive)
COc1ccc(CCNC(=O)[C@@]2(Sc3ccc(C)cc3)CC(=O)N(Cc3cc(C(F)(F)F)cc(C(F)(F)F)c3)[C@@H]2c2ccc(CO)cc2)cc1	-0.461 (inactive)	0.705	0.264	-2.57 (inactive)	0.132 (inactive)	0.282 (inactive)
COC(=O)[C@@]1(Cc2ccccc2)[C@H]2c3cc(C(=O)N4CCCC4)n(Cc4ccc(C(F)(F)F)nc4)c3C[C@H]2CN1C(=O)c1ccccc1	-0.0699 (inactive)	0.723	-1.11	-3.13 (inactive)	-0.0659 (inactive)	0.114 (inactive)
COCCOC(=O)N1C(=O)[C@@]2(c3ccccc31)[C@H](c1ccc(OCCO)cc1)N1[C@H](c3ccccc3)[C@H](c3ccccc3)OC(=O)[C@H]1[C@@H]2C(=O)N1CCN(c2ncccn2)CC1	0.522 (inactive)	0.772	-2.33	-0.376 (inactive)	0.0223 (inactive)	0.242 (inactive)
CC(C)C(=C=CC[C@@H](O)c1ccc(OCCO)cc1)CCO	0.308 (inactive)	0.222	-2.09	-2.38 (inactive)	-0.201 (inactive)	1.37 (inactive)
COc1ccc([Si](C)(C)[C@H]2[C@H](CCn3cc([C@H](O)c4ccccc4)nn3)O[C@@]3(C(=O)N(C)c4c(Br)cc(C)cc43)[C@@H]2C)cc1	0.424 (inactive)	0.586	-2.41	-2.54 (inactive)	-0.66 (inactive)	-0.0953 (inactive)
CC(C)C[C@@H]1NC(=O)[C@@H]2C[C@H](C(=O)O)[C@H](c3ccc(O)cc3)N2C1=O	1.84 (inactive)	0.705	-0.26	-3.43 (inactive)	0.873 (inactive)	0.918 (inactive)
O=C1NC(=O)C2C1C=CC(C(O)c1cccc(O)c1)N2Nc1ccc(Cl)cc1Cl (centres undefined)	-0.186 (inactive)	0.199	-0.0722	-5.1 (inactive)	0.684 (inactive)	0.194 (inactive)

Compound	composite z-score [1]	composite z-score (XIP peptide (Xip251-270))	z-score [2]	z-score [3]	z-score [4]	z-score [5]
COc1cc2c(cc1O)C(C1CC1)N(Cc1ccc([N+](=O)[O-])o1)CC2 (centres undefined)	0.402 (inactive)	0.315	-0.993	-6.04 (inactive)	-0.0479 (inactive)	0.125 (inactive)
C=CCC(OC(C)=O)[C@@H]1[C@@H](N(Cc2ccc(-c3ccccc3)cc2)C(=O)c2cccc3ccccc23)c2cc(OCCCO)ccc2N1C(=O)c1ccc2ccccc2c1 (some centres undefined)	0.15 (inactive)	-0.0461	-1.76	-1.33 (inactive)	-0.293 (inactive)	-0.006 (inactive)
CC(C)=CCN(C(=O)C#Cc1ccccc1)[C@H](CO)c1ccccc1	-0.415 (inactive)	-0.0445	-1.83	-7.52 (inactive)	-0.956 (inactive)	-0.6 (inactive)
Cc1ccc(F)cc1S(=O)(=O)N[C@@H]1CCN(Cc2ccc3[nH]ccc3c2)C1	-0.0141 (inactive)	0.261	-1.3	-4.14 (inactive)	0.29 (inactive)	-0.075 (inactive)
CC(=O)NCCCC[C@@H]1NC(=O)[C@H]2C[C@@H](C(=O)NCCCCCC[N+](C)(C)C)[C@@H](c3ccc(O)cc3)N2C1=O	0.265 (inactive)	0.883	-0.0467	-2.81 (inactive)	-0.207 (inactive)	0.0348 (inactive)
COC(=O)[C@@H]1N=C(c2ccc(OCCCO)cc2)O[C@@H]1c1ccccc1CN=[N+]=[N-]	0.0222 (inactive)	0.362	-0.776	-2.74 (inactive)	-0.196 (inactive)	-0.0701 (inactive)
Cc1ccccc1C(O)C1C=CC2C(=O)N(c3ccccc3)C(=O)C2N1Nc1ccccc1F (centres undefined)	1.5 (inactive)	0.646	0.907	-2.9 (inactive)	1.27 (inactive)	1.11 (inactive)
C=CCOC(=O)[C@H]1[C@@H]2C(=O)O[C@@H](c3ccccc3)[C@@H](c3ccccc3)N2[C@@H](c2ccc(OCCOC(=O)[C@@H]3C[C@@H]4C(=O)N[C@@H](CC(C)C)C(=O)N4[C@@H]3c3ccc(O)cc3)cc2)[C@]12C(=O)Nc1ccc(I)cc12	1.47 (inactive)	0.788	-1.79	0.999 (inactive)	-0.654 (inactive)	0.112 (inactive)
COC(=O)[C@H](Cc1ccc(O)cc1)N1CC2=CCCC=C[C@@H]2[C@H]1[C@H](O)Cc1ccccc1	-0.0324 (inactive)	0.419	-1.63	-8.16 (active)	-1.09 (inactive)	-1.18 (inactive)
CO[C@H]1O[C@H](CO)[C@@H](OC(=O)Nc2ccc3c(c2)OCO3)[C@@H]2OC(=O)[C@@H](Cc3ccccc3)C/C=C/C[C@H](Cc3ccccc3)C(=O)O[C@@H]12	0.462 (inactive)	0.692	-0.967	-8.19 (active)	-0.508 (inactive)	-0.215 (inactive)
CCCC[C@H]1OB(O)C[C@H]2C1=C(COC)C[C@H]1C(=O)C=CC(=O)[C@H]12	0.473 (inactive)	0.407	-1.09	-6.74 (inactive)	-0.591 (inactive)	-0.434 (inactive)
Cc1ccc(S[C@]2(C(=O)NC3CC3)CC(=O)N(Cc3cc(C(F)(F)F)cc(C(F)(F)F)c3)[C@@H]2c2ccc(CO)cc2I)cc1	0.102 (inactive)	0.679	0.496	-2.13 (inactive)	0.505 (inactive)	0.924 (inactive)
COc1ccc([Si](C)(C)[C@H]2[C@H](CCn3cc([C@H](O)c4ccccc4)nn3)O[C@@]3(C(=O)N(c4ccccc4)c4ccccc43)[C@@H]2C)cc1	-0.292 (inactive)	0.505	-1.18	-3.4 (inactive)	-0.282 (inactive)	-0.513 (inactive)
CCOC(=O)C[C@H]1[C@H](OC(=O)c2ccc(-c3ccccc3)cc2)[C@@H](NC(=O)CC(C)C)c2cc(OCCCO)ccc2N1C(=O)Cc1ccc(OC)cc1	0.364 (inactive)	-0.0598	-0.0881	-2.68 (inactive)	0.568 (inactive)	0.254 (inactive)
CCCC[C@@H]1C[C@H]1[C@@H](NC(=O)Cc1ccccc1)c1ccc(Cl)cc1	0.155 (inactive)	0.503	-0.0042	-2.08 (inactive)	-0.114 (inactive)	-0.588 (inactive)
CC(C)(C)OC(=O)CC[C@]1(C(=O)N2CCOCC2)N=C(c2ccc(OCCCO)cc2)O[C@H]1c1ccccc1CN=[N+]=[N-]	0.518 (inactive)	0.792	-1.79	-6.05 (inactive)	-0.0845 (inactive)	-0.314 (inactive)
C=CCNC(=O)[C@H]1[C@@H]2C(=O)O[C@@H](c3ccccc3)[C@@H](c3ccccc3)N2[C@@H](c2ccc(O)cc2)[C@]12C(=O)Nc1ccc(C#CC3=CCCCC3)cc12	0.542 (inactive)	0.785	-0.51	0.771 (inactive)	-0.354 (inactive)	-0.217 (inactive)

From PubChem BioAssay
